Data: PubChem BioAssay (NCATS)
Results filed as inconclusive are left out. Where a call stands in place of a potency, no number is given. Calls of active or inactive are those of the source. Calls follow the shape of the dose curve; as a rule, active = well fitted curve in the direction sought with a large enough effect; inconclusive = small, poorly fitted or top-dose-only effect, or another doubt; inactive = no such curve, though single readings can be large; an effect the other way counts as inactive or inconclusive.

Experiments:
[1] = Quantitative High-Throughput drug screen in 47 multiple myeloma cell lines against the NCATS MIPE library collection: FR4_PLB cell viability assay (AID 1918924; also: nearly all actives have a fitted effect of over 35% in size; also: potency is read from the fitted curve at half-maximal effect)
How it was run: (§1)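 Myeloma cell lines, 500 cells per well, exposed to MIPE 4.0 library compounds for 48 h at 37C, 5% CO2. Viability from ATP by CellTiter-Glo luminescence; normalised to DMSO (100%) and media-only (0%) wells.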

[2] = Quantitative High-Throughput drug screen in 47 multiple myeloma cell lines against the NCATS MIPE library collection: Delta47_JCRB cell viability assay (AID 1918925; also: nearly all actives have a fitted effect of over 45% in size; also: potency is read from the fitted curve at half-maximal effect)
How it was run: (§2)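 Steps: seed 500 cells per well; pin-transfer MIPE 4.0 library; incubate 48 h at 37C, 5% CO2, humidified; add CellTiter-Glo, 5 min room temperature; read luminescence.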

[3] = Quantitative High-Throughput drug screen in 47 multiple myeloma cell lines against the NCATS MIPE library collection: EJM_DSMZ cell viability assay (AID 1918926; also: nearly all actives have a fitted effect of over 30% in size; also: potency is read from the fitted curve at half-maximal effect)
How it was run: as §2

[4] = Quantitative High-Throughput drug screen in 47 multiple myeloma cell lines against the NCATS MIPE library collection: AMO1_DSMZ cell viability assay (AID 1918927; also: nearly all actives have a fitted effect of over 30% in size; also: potency is read from the fitted curve at half-maximal effect)
How it was run: as §2

[5] = Quantitative High-Throughput drug screen in 47 multiple myeloma cell lines against the NCATS MIPE library collection: ARP1_JJKsccF8 cell viability assay (AID 1918928; also: nearly all actives have a fitted effect of over 40% in size; also: potency is read from the fitted curve at half-maximal effect)
How it was run: (§3)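 Myeloma cells, 500 per well, were exposed to MIPE 4.0 drugs by pin transfer for 48 h at 37 °C, 5% CO2. Viability was read as ATP luminescence with CellTiter-Glo, normalised to DMSO-only (100%) and medium-only (0%) wells.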

[6] = Quantitative High-Throughput drug screen in 47 multiple myeloma cell lines against the NCATS MIPE library collection: ARD_JJKsccE7 cell viability assay (AID 1918929; also: potency is read from the fitted curve at half-maximal effect)
How it was run: as §2

[7] = Quantitative High-Throughput drug screen in 47 multiple myeloma cell lines against the NCATS MIPE library collection: Karpas620_DSMZ cell viability assay (AID 1918959); also: nearly all actives have a fitted effect of over 30% in size; also: potency is read from the fitted curve at half-maximal effect
How it was run: as §1

[8] = Quantitative High-Throughput drug screen in 47 multiple myeloma cell lines against the NCATS MIPE library collection: JIM3_ECACC cell viability assay (AID 1918963; also: nearly all actives have a fitted effect of over 35% in size; also: potency is read from the fitted curve at half-maximal effect)
How it was run: as §1

[9] = Quantitative High-Throughput drug screen in 47 multiple myeloma cell lines against the NCATS MIPE library collection: H1112_PLB cell viability assay (AID 1918967; also: nearly all actives have a fitted effect of over 30% in size; also: potency is read from the fitted curve at half-maximal effect)
How it was run: as §2

[10] = molecular target: Luciferin 4-monooxygenase (Photinus pyralis) (UniProt P08659); assay: Primary firefly luciferase (FLuc) qHTS assay for identification of artifact compounds. (AID 1845220); settings: outcome: dose series up to 54.1 µM; also: nearly all actives have a fitted effect of over 60% in size
How it was run: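 D-luciferin and ATP (10 uM each, final) in Tris acetate buffer pH 7.6 were incubated with compounds for 15 min at room temperature. The reaction was started with 10 nM Photinus pyralis luciferase and luminescence read after 5 min. Percent inhibition was fitted to a 4-parameter Hill equation.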

[11] = Primary fluorescence-based thiol-reactive (MSTI) qHTS assay for identification of artifact compounds. (AID 1845221); also: nearly all actives have a fitted effect of over 65% in size; also: potency is read from the fitted curve at half-maximal effect
How it was run: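 Compounds were incubated 1 h at room temperature in the dark with the MSTI probe (4 uM) in PBS pH 7.4, 2% DMSO. Signals were normalized between Acetyl-MSTI and MSTI.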

[12] = system: Nanoluciferase (engineered Oplophorus gracilirostris luciferase); assay: Primary Nanoluciferase (NLuc) qHTS assay for identification of artifact compounds. (AID 1845222)
How it was run: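 Diluted conditioned medium from NLuc-expressing S16 cells treated with compounds for 15 min at room temperature, then Nano-Glo substrate added; luminescence read after 5 min. Percent inhibition versus no-enzyme and DMSO controls fitted to 4-parameter Hill equation.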

[13] = Primary redox qHTS assay for identification of artifact compounds. (AID 1845223); also: potency is read from the fitted curve at half-maximal effect
How it was run: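 Amplex Red (25 uM) and HRP (250 mU/mL) in HBSS, with compounds for 15 min, then 250 uM DTT for 30 min, room temperature, dark. Fluorescence 525/598 nm read; normalized to DMSO and 10 uM DA3003; Hill fit.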

[14] = Quantitative High-Throughput drug screen in 47 multiple myeloma cell lines against the NCATS MIPE library collection: KMM1_JCRB cell viability assay (AID 1918960); also: nearly all actives have a fitted effect of over 30% in size; also: potency is read from the fitted curve at half-maximal effect
How it was run: as §3

[15] = Quantitative High-Throughput drug screen in 47 multiple myeloma cell lines against the NCATS MIPE library collection: JIM1_ECACC cell viability assay (AID 1918964; also: potency is read from the fitted curve at half-maximal effect)
How it was run: as §2

[16] = Quantitative High-Throughput drug screen in 47 multiple myeloma cell lines against the NCATS MIPE library collection: INA6_PLB cell viability assay (AID 1918965; also: nearly all actives have a fitted effect of over 55% in size; also: potency is read from the fitted curve at half-maximal effect)
How it was run: as §1

[17] = Quantitative High-Throughput drug screen in 47 multiple myeloma cell lines against the NCATS MIPE library collection: Karpas25_ECACC cell viability assay (AID 1918968; also: nearly all actives have a fitted effect of over 35% in size; also: potency is read from the fitted curve at half-maximal effect)
How it was run: as §2

[18] = Quantitative High-Throughput drug screen in 47 multiple myeloma cell lines against the NCATS MIPE library collection: Karpas417_ECACC cell viability assay (AID 1918961); settings: Karpas417 myeloma viability, CellTiter-Glo ATP luminescence, 48 h; viability (% of DMSO): at 45.8 µM (top of the series); also: potency is read from the fitted curve at half-maximal effect
How it was run: as §1

[19] = Quantitative High-Throughput drug screen in 47 multiple myeloma cell lines against the NCATS MIPE library collection: JJN3_DSMZ cell viability assay (AID 1918966; also: nearly all actives have a fitted effect of over 50% in size; also: potency is read from the fitted curve at half-maximal effect)
How it was run: as §2

[20] = Quantitative High-Throughput drug screen in 47 multiple myeloma cell lines against the NCATS MIPE library collection: KHM11_PLB cell viability assay (AID 1918962); also: nearly all actives have a fitted effect of over 35% in size; also: potency is read from the fitted curve at half-maximal effect
How it was run: as §1

Row | Structure (SMILES) | Potency [1] | Potency [2] | Potency [3] | Potency [4] | Potency [5] | Potency [6] | Potency [7] | Potency [8] | Potency [9] | outcome [10] | Potency [11] | outcome [12] | Potency [13] | Potency [14] | Potency [15] | Potency [16] | Potency [17] | Potency [18] | Potency [19] | Potency [20]
1 | CC[C@H](NC(C)C)[C@H](O)c1ccc(O)c2[nH]c(=O)ccc12 | inactive | inactive | inactive | inactive | inactive | inactive | inactive | inactive | inactive | – | – | – | – | – | – | – | – | – | – | –
2 | CC1(C)[C@H](C(=O)O)N2C(=O)C[C@H]2S1(=O)=O | inactive | inactive | inactive | – | inactive | – | inactive | inactive | inactive | inactive | inactive | inactive | inactive | inactive | inactive | inactive | inactive | – | – | –
3 | CC1=NN(c2ccccc2)C(=O)C1 | inactive | inactive | – | – | inactive | inactive | inactive | inactive | inactive | inactive | 8.44 µM (active) | inactive | 3.36 µM (active) | inactive | – | – | – | – | – | –
4 | COc1cc2c(Nc3ccc(Br)cc3F)ncnc2cc1OCC1CCN(C)CC1 | – | – | 23.5 µM (active) | – | – | – | – | inactive | – | inactive | inactive | inactive | – | inactive | – | 9.35 µM (active) | 8.33 µM (active) | inactive | 18.7 µM (active) | –
5 | COc1ccccc1OCC(O)COC(N)=O (centres undefined) | inactive | inactive | inactive | inactive | inactive | – | inactive | inactive | inactive | – | – | – | – | inactive | – | inactive | inactive | – | – | –
6 | CCOC(=O)c1ccc(OC(=O)CCCCCN=C(N)N)cc1 | inactive | inactive | inactive | inactive | inactive | inactive | inactive | – | inactive | – | – | – | – | inactive | inactive | – | inactive | inactive | inactive | –
7 | O=C(O)c1cccnc1 | inactive | inactive | inactive | inactive | – | inactive | inactive | inactive | inactive | – | – | – | – | inactive | – | inactive | – | inactive | – | 18.7 µM (active)
8 | Oc1c(Cl)cc(Cl)c2cccnc12 | 18.7 µM (active) | 23.5 µM (active) | 6.62 µM (active) | 10.5 µM (active) | 26.4 µM (active) | 18.7 µM (active) | – | 9.35 µM (active) | 11.8 µM (active) | – | – | – | – | – | 8.33 µM (active) | – | 9.35 µM (active) | – | 8.33 µM (active) | –
9 | COC(=O)Nc1nc2ccc(Sc3ccccc3)cc2[nH]1 | 0.935 µM (active) | 1.05 µM (active) | 16.6 µM (active) | – | 1.18 µM (active) | 1.32 µM (active) | – | 0.833 µM (active) | – | – | – | – | – | 1.18 µM (active) | – | – | – | – | 10.5 µM (active) | –
10 | Cn1c(=O)c2c(ncn2CC(O)CO)n(C)c1=O (centres undefined) | inactive | inactive | inactive | – | inactive | – | – | inactive | inactive | – | – | – | – | inactive | inactive | – | inactive | – | – | inactive
11 | CCCN[C@H]1CCc2nc(N)sc2C1 | inactive | inactive | inactive | – | – | – | – | inactive | inactive | – | – | – | – | – | – | – | 2.09 µM (active) | – | inactive | –
12 | C[C@@H](NCCCc1cccc(C(F)(F)F)c1)c1cccc2ccccc12 | inactive | inactive | inactive | – | inactive | – | – | 13.2 µM (active) | inactive | – | – | – | – | inactive | – | – | inactive | – | – | –
13 | CC(C)(C)C(=O)OCOP(=O)(COCCn1cnc2c(N)ncnc21)OCOC(=O)C(C)(C)C | 6.62 µM (active) | 0.0833 µM (active) | 0.935 µM (active) | – | 0.833 µM (active) | – | 16.6 µM (active) | 2.64 µM (active) | 3.72 µM (active) | – | – | – | – | 11.8 µM (active) | 2.64 µM (active) | – | 1.66 µM (active) | – | 0.526 µM (active) | –
14 | C1CCC(C(CC2CCCCN2)C2CCCCC2)CC1 (centres undefined) | 11.8 µM (active) | 13.2 µM (active) | 26.4 µM (active) | – | 23.5 µM (active) | 26.4 µM (active) | – | 18.7 µM (active) | 23.5 µM (active) | – | – | – | – | 14.8 µM (active) | 20.9 µM (active) | – | 8.33 µM (active) | 18.7 µM (active) | 20.9 µM (active) | 11.8 µM (active)
15 | COc1cc(NS(=O)(=O)c2ccc(N)cc2)nc(OC)n1 | inactive | inactive | inactive | – | inactive | inactive | inactive | inactive | inactive | – | – | – | – | inactive | – | inactive | inactive | – | inactive | –
16 | Cc1cc(NS(=O)(=O)c2ccc(N)cc2)no1 | inactive | inactive | inactive | – | inactive | inactive | inactive | inactive | inactive | – | – | – | – | inactive | – | inactive | inactive | – | – | inactive
17 | CC(=O)Oc1ccccc1C(=O)Nc1ncc([N+](=O)[O-])s1 | 19.1 µM (active) | 30.3 µM (active) | 13.6 µM (active) | – | 34 µM (active) | 21.5 µM (active) | – | 17.1 µM (active) | 21.5 µM (active) | – | – | – | – | 8.55 µM (active) | 27 µM (active) | 17.1 µM (active) | 8.55 µM (active) | 13.6 µM (active) | 30.3 µM (active) | –
18 | COc1cccc(N(C)C(=S)Oc2ccc3c(c2)CCCC3)n1 | inactive | inactive | inactive | – | – | 23.5 µM (active) | – | inactive | inactive | – | – | – | – | – | – | 16.6 µM (active) | – | – | – | –
